Assay outcomes: PubChem BioAssay, National Center for Advancing Translational Sciences (NCATS)
POLB inh – DNA polymerase beta (human) inhibition. 1.3% of 340,000 active. Pol beta primer extension/strand displacement, fluorescence kinetic. P06746. Potency, µM (doses to about 114 µM), most hits filed as inhibitors. AID 485314
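Kinetic readout of DNA synthesis with strand displacement by Pol beta. Compound and 10 nM enzyme sit 15 min at room temperature; 50 nM substrate starts the reaction, read immediately and at 10 min.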
WRN helicase inh – blocks human WRN helicase; Q14191; WRN helicase unwinding, fluorescent forked duplex, kinetic; Potency, µM (series often up to 114 µM), most hits filed as inhibitors; 0.46% of 360,000 active; AID 651768; note: nearly all actives have a fitted effect of over 55% in size
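Kinetic fluorescence helicase assay: unwinding of a quenched forked DNA duplex (100 nM final) with 2 mM ATP final raises red fluorescence (525/598 nm). Compounds sat 15 min at room temperature with 20 nM WRN beforehand.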
POLH inh – DNA polymerase eta (human) inhibition. Potency, µM (series often up to 114 µM), hits mostly inhibitors. recombinant Pol eta, fluorescent DNA replication assay. 1.2% of 390,000 active. Q9Y253
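Pol eta (10 nM) was preincubated with compounds for 15 min at room temperature, after which fluorescent replication substrate (50 nM final) was added to start the reaction. Fluorescence was read kinetically at 0 and 10 min.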
Pol kappa inh – inhibitors of human DNA polymerase kappa. purified Pol kappa, fluorescent DNA synthesis assay, 10 min. 0.53% of 400,000 active. Q9UBT6. AID 588579. Potency, µM (doses to about 107 µM), hits mostly inhibitors
Target sequence (Q9UBT6 whole entry, looked up): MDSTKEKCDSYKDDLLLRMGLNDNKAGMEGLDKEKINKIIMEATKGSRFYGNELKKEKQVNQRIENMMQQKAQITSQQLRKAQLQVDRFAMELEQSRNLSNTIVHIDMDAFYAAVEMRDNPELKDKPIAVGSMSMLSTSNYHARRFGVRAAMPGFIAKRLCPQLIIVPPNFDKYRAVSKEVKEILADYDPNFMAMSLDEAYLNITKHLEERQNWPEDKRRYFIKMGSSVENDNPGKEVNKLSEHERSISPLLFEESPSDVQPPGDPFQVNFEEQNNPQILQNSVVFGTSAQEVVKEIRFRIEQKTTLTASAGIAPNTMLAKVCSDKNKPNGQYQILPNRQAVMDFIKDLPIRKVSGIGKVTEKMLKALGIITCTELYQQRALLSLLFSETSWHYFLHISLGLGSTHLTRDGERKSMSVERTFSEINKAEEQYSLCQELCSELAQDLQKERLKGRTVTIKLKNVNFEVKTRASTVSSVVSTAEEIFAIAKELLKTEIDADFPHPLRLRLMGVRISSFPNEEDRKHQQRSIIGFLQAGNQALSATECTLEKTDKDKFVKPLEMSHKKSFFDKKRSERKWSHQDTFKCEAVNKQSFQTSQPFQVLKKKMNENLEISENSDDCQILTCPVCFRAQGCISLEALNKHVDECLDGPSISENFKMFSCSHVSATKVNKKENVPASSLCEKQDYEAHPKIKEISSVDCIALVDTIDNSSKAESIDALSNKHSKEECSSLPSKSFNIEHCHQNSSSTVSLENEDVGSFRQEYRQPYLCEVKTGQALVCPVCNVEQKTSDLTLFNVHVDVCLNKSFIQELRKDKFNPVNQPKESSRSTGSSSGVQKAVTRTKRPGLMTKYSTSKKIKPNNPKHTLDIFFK
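10 nM Pol kappa was preincubated with compounds for 15 min at room temperature. Reaction started with 50 nM (final) substrate. Fluorescence read kinetically at 0 and 10 min.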
POLI inh – inhibitors of human DNA polymerase iota; 1% of 390,000 active; Potency, µM (series often up to 115 µM), usual class: inhibitors; Q9UNA4; Pol iota fluorescent replication assay, 10 min
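Pol iota at 10 nM preincubated 15 min with compounds at room temperature; reaction started with fluorescent substrate, 50 nM final. Fluorescence read kinetically at 0 and 10 min; buffer-only wells as negative control.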
Of the large screens only hits and unclear results are named; the others gave an inactive call. An excerpt weighted towards active compounds, which were near 2.3% of everything screened. Calls come from the whole dose curve; as a rule, active = well fitted curve in the direction sought with a large enough effect; inconclusive = small, poorly fitted or top-dose-only effect, or another doubt; inactive = no such curve, though single readings can be large; an effect the other way counts as inactive or inconclusive.

CCN(CC)S(=O)(=O)c1cc(-c2nn(C)c(=O)c3ccccc23)ccc1C	POLB inh 45µM, POLH inh inconclusive, POLI inh inconclusive
Cc1cc[n+](CC#N)cc1	none (no result: POLB inh, WRN helicase inh, POLH inh)
O=c1oc2c(-c3ccc([N+](=O)[O-])cc3)cc(O)cc2s1	POLB inh inconclusive, WRN helicase inh 56.2µM, POLH inh inconclusive, Pol kappa inh inconclusive, POLI inh 50.1µM
CC(=O)Nc1ccc(S(=O)(=O)O)c2cc(S(=O)(=O)O)c(N=Nc3ccc(N=Nc4ccc(S(=O)(=O)O)cc4)c4ccc(S(=O)(=O)O)cc34)c(O)c12	Pol kappa inh 1.4µM, POLI inh 3.2µM (no result: POLB inh, WRN helicase inh, POLH inh)
O=C(O)C(O)c1ccco1 (stereo unspecified)	POLB inh 2.2µM, WRN helicase inh 50µM, POLH inh 3.5µM, Pol kappa inh 20µM, POLI inh inconclusive
COc1ccccc1-c1nn2c(-c3cc(C)[nH]n3)nnc2s1	POLI inh inconclusive (no result: POLB inh, WRN helicase inh, POLH inh)
COc1ccc(-c2nc(SCC(=O)Nc3ccc4c(c3)OCCO4)c(-c3ccc(F)cc3)[nH]2)cc1OC	none (no result: WRN helicase inh)
C=C1C=C(C)n2ncc(C(=O)Nc3ccc(F)cc3F)c2N1	none (no result: POLB inh, WRN helicase inh, POLH inh)
CC1CC=CC2C1C(=O)N(Cc1ccccc1)C2c1ccc(F)c(-c2ccc(N(C)C)cc2)c1 (stereo unspecified)	none (no result: POLB inh, WRN helicase inh, POLH inh)
Cc1[nH]n(-c2ncc(-c3ccccc3)s2)c(=O)c1C(c1ccc(Br)cc1)C(C#N)C#N (stereo unspecified)	POLB inh 45µM, WRN helicase inh inconclusive, POLH inh 22µM, Pol kappa inh inconclusive, POLI inh inconclusive
CCOc1ccc2nc(N(Cc3cccnc3)C(=O)c3ccco3)sc2c1	none (no result: WRN helicase inh)
Cc1cccc(-n2c(C)cc(/C=C3/C(=N)N4C(c5ccccc5)=CSC4=NC3=O)c2C)c1	none
NS(=O)(=O)c1ccc(-c2ccc(/C=C3\SC(=S)N(C4CCS(=O)(=O)C4)C3=O)o2)cc1 (stereo unspecified)	none
CSc1ccc(CCNC(=O)CSc2ccsc2[N+](=O)[O-])cc1	POLH inh inconclusive, Pol kappa inh inconclusive, POLI inh inconclusive
O=C(Nc1ccc2oc(-c3ccncc3)nc2c1)c1cccs1	POLB inh 22µM, POLH inh inconclusive
O=C(O)COc1ccccc1/C=N/NC(=O)c1ccncc1	none (no result: POLB inh, WRN helicase inh, POLH inh, POLI inh)
O=C1/C(=C/c2ccncc2)CCc2ccccc21	POLH inh 79µM
NN1C(=O)/C(=C\c2ccco2)SC1=S	POLB inh 7.94µM, Pol kappa inh inconclusive, POLI inh inconclusive
CCCCOc1ccc(CC(=O)NOC)cc1	none (no result: POLB inh, WRN helicase inh, POLH inh)
O=C(/C=C/c1ccc(Cl)cc1)NC(=S)Nc1ccccc1C(=O)O	POLB inh inconclusive, POLH inh 56µM, POLI inh inconclusive
COc1ccc(/C=N/N=C2/NC(=O)C(CC(=O)O)S2)cc1OCc1ccccc1Cl (stereo unspecified)	POLH inh inconclusive
NC(=O)C(CC(=O)O)NC(=O)[C@@H]1CCCCNc2c(I)cc([N+](=O)[O-])cc2C(=O)N[C@@H](CO)C(=O)NCC(=O)N1 (stereo partly specified)	POLB inh 35.5µM (no result: WRN helicase inh, POLH inh, Pol kappa inh, POLI inh)
Cc1ccc(-c2nc3ccccc3[nH]2)cc1NC(=O)COc1ccc(Cl)cc1Cl	none (no result: WRN helicase inh)
C=CCN1CC[C@@H](O)C(=C)S1(=O)=O	none (no result: POLB inh, WRN helicase inh, POLH inh)
N[C@H](C(=O)N[C@@H]1C(=O)N2C(C(=O)O)=C(Cl)CS[C@@H]12)c1ccccc1	none (no result: POLB inh, WRN helicase inh, POLH inh, POLI inh)
N#C/C(=C\c1ccc(O)c(O)c1)C(=O)N1CCc2ccccc21	WRN helicase inh 17.8µM, POLH inh 39.8µM, POLI inh inconclusive (no result: POLB inh)
CCC(=O)Nc1ccc(-c2nnc(SCc3ccccc3)n2C)cc1	none (no result: POLB inh, WRN helicase inh, POLH inh)
C/C(=N\Nc1ccc(C(=O)c2c(C)cc3ccccn23)cc1[N+](=O)[O-])c1ccc(O)cc1	none
C#CCOCCOCCOCCNc1nc(N2CCN(C(=O)CCCCCCCCCCNC(=O)Cn3cc(CCCCCN)nn3)CC2)nc(N2CCN(C(=O)CCCCCCCCCCNC(=O)Cn3cc(C[C@@H](C)O)nn3)CC2)n1	WRN helicase inh 25µM, POLH inh inconclusive (no result: POLB inh)
CCCN1CNc2c(c(=O)[nH]c(=S)n2CCc2cc(C)cc(C)c2)C1	none (no result: POLB inh, WRN helicase inh, POLH inh)
Cc1ccc(C(=O)C(OC(=O)CNC(=O)COc2ccccc2C)c2ccccc2)cc1 (stereo unspecified)	none (no result: POLB inh, WRN helicase inh, POLH inh)
COc1cc(/C=C/[N+](=O)[O-])ccc1OCc1cccc(C(=O)O)c1	POLB inh 31.6µM, WRN helicase inh 20µM, POLH inh 31.6µM, Pol kappa inh 25.1µM, POLI inh inconclusive
COc1ccc2[nH]c(=O)c(CN(C3CCCCC3)C(c3nnnn3Cc3ccco3)C(C)C)cc2c1 (stereo unspecified)	POLB inh 35.5µM, WRN helicase inh inconclusive, POLH inh 17.8µM, Pol kappa inh inconclusive, POLI inh 15.8µM
CCc1ccc(NC(=O)Cn2ccn(-c3ccc(OC)cc3)c(=O)c2=O)cc1	POLB inh 32µM (no result: WRN helicase inh)
